# Bioassay records as filed in PubChem BioAssay.
# NS1 inh: inhibitors of influenza NS1 protein function | Potency, µM (doses to about 46.1 µM), for inactives: top-dose activity, positive = more growth | 270,000 tested, 0.4% active; calls by dose curve; note: actives are rising curves; nearly all actives have a fitted effect of over 50% in size
#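 OD600 was taken as the measure of yeast growth restored by compound in an NS1-expressing S. cerevisiae strain. Cells had been washed out of glucose medium and diluted 1:100 into galactose -URA medium, pH 6.0.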
# Cruzain Triton: blocks cruzain activity in presence of Triton detergent; Potency, µM, inactives show max response, negative = inhibition, most hits filed as inhibitors; P25779; AID 1478; purified cruzain, Z-FR-AMC fluorescence, 0.01% Triton; 200,000 tested, 0.43% active;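 note: plate controls were neutral wells for no effect and buffer without enzyme for full effect; nearly all actives have a fitted effect of over 40% in size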
# Target sequence (P25779 123-467 limits assumed): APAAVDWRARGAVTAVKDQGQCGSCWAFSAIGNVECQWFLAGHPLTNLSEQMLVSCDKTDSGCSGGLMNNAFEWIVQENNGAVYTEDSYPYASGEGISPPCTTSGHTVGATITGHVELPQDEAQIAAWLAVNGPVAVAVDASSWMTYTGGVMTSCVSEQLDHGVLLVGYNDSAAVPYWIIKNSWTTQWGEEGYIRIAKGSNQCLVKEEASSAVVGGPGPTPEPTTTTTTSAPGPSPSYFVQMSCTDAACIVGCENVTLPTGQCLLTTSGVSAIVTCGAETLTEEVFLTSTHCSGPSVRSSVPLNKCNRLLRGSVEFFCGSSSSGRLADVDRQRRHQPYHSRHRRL
#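 Detergent-containing run (0.01% Triton X-100) in acetate buffer pH 5.5 with 5 mM DTT: enzyme at 1.5 nM final, 15 min compound preincubation at room temperature, then 2 uM Z-FR-AMC substrate. Activity taken as 60 s fluorescence increase at 360/450 nm.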
# Cruzain inh noDet: inhibitors of Trypanosoma cruzi cruzain without detergent; 200,000 tested, 2.3% active; P25779; purified cruzain, Z-FR-AMC fluorescence, no detergent; Potency, µM, for the others: max response, negative = inhibition, usual class: inhibitors;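 note: plate controls were enzyme without inhibitor for no effect and buffer without enzyme for full effect; nearly all actives have a fitted effect of over 40% in size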
#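 Purified cruzain at 1.5 nM, pre-incubated 15 min with compound at room temperature in 100 mM sodium acetate pH 5.5, 5 mM DTT, 0.00005% Triton X-100. Reaction started with 2 uM Z-FR-AMC; AMC fluorescence increase over 60 s gives rate.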
# The depositor's hits bear a star; ? = inconclusive; / = no result shown. The full list was thinned out, with hits kept by preference. Unless noted, calls come from the whole dose curve; as a rule, active = well fitted curve in the direction sought with a large enough effect; inconclusive = small, poorly fitted or top-dose-only effect, or another doubt; inactive = no such curve, though single readings can be large; an effect the other way counts as inactive or inconclusive. Potency is the fitted concentration of half-maximal effect.
SMILES,NS1 inh,Cruzain Triton,Cruzain inh noDet
CNc1nc(-c2ccccc2C)nc2ccccc12,/,-5.9%,-6.8%
Cc1ccc(C(=O)COC(=O)c2cc(-c3cccs3)nc3ccccc23)cc1,/,-7.9%,?
O=C1NC(=S)N/C1=C/c1ccc(-c2c(Br)cc([N+](=O)[O-])cc2Br)o1,22.4%,-11.6%,20µM*
CC(C)(C)C(=O)OCc1cc(=O)n2nc(C3CCCCC3)sc2n1,/,-3.7%,-0.4%
CC(C)c1ccc2c(c1)CC[C@H]1[C@@](C)(CN)CCC[C@@]21C,-3.6%,8.8%,-6.2%
O=C(c1ccccc1)c1nn(-c2ccc(Cl)cc2)cc1C(=O)c1cc2ccccc2oc1=O,-8.4%,-4.6%,25.1µM*
Cc1cc(NS(=O)(=O)c2ccc(Nc3nc(-c4sc(NC(=O)c5ccccc5)nc4C)cs3)cc2)no1,8.8%,-11.4%,6.31µM*
CC1=CC(C)(C)Nc2ccc(OC(=O)CCN3C(=O)c4ccccc4C3=O)cc21,-15.8%,-14.2%,8.6%
COc1ccc(-c2nc(-c3ccccc3)oc2NC(C)C)cc1,/,2.0%,-8.6%
COc1ccc(-c2cc(C(F)(F)F)nc(N3CCN(C)CC3)n2)cc1,7.2%,0.1%,-3.4%
COc1cccc(C(=O)NCCc2csc3nc(-c4ccccc4F)nn23)c1OC,/,-3.2%,-4.6%
Cc1cc(/C=C2\SC(=S)N(Cc3ccco3)C2=O)c(C)n1-c1ccccc1,?,-3.9%,10µM*
COc1ccc(NC(=O)c2ccc(CNc3c(NC4CCCCC4)c(=O)c3=O)cc2)c(OC)c1,7.0%,0.0%,?
O=C(Cn1c(SCc2cccc(F)c2)nc2ccncc21)Nc1ccc(Cl)cc1F,/,-19.8%,7.2%
CCCCn1c2ccc(F)cc2c2nnc(SCCN(CC)CC)nc21,/,15.8µM*,20µM*
CCn1c(C)cc(/C=C2\SC(=O)N(CC(=O)Nc3ccc(C)c(C)c3)C2=O)c1C,14.8%,0.1%,15.8µM*
CC(=O)/C=C\C1[C@]2(C)CCCC(C)(C)C2CC[C@@]1(C)O (stereo not given in full),/,3.3%,16.2%
CC(=O)c1cccc(NC(=O)c2c(C)nn(-c3ccc(F)cc3)c2-n2cccc2)c1,/,-3.6%,4.6%
COc1ccc(OC)c(NC(=O)c2cnc(Nc3ccc(C)c(Cl)c3)c3ccccc23)c1,/,-4.1%,6.31µM*
O=C(CNC(=O)c1ccco1)NCC(=O)OC(C(=O)c1ccccc1)c1ccc(Cl)cc1 (stereo not given),-1.5%,?,-25.9%
O=c1[nH]c2cc(Cl)ccc2c(O)c1-c1ccc(Oc2ccccc2)cc1,-9.4%,2.4%,10µM*
COc1ccc(Nc2nc(Cl)nc(NCCO)n2)cc1,17.7%,0.6%,11.5%
CCCN(C(=O)Cn1cnc2sc(C)c(S(=O)(=O)N3CCN(c4ncccn4)CC3)c2c1=O)c1cccc(C)c1,/,-2.6%,1.7%
Cc1cc(C)c2nc(N3CCCC(C(=O)NCc4ccccc4F)C3)sc2c1 (stereo not given),/,-0.1%,-9.6%
COc1ccc(N/C=C\C(=O)c2ccc3ccccc3c2)cc1,-4.1%,/,/
SMILES,NS1 inh,Cruzain Triton,Cruzain inh noDet
CCOc1ccc2nc(/N=C/c3nc(-c4ccc(Br)cc4)oc3O)sc2c1,2.0%,1.6%,7.94µM*
COc1ccc(-c2cc3ccccc3oc2=O)cc1NC(=O)c1ccc([N+](=O)[O-])o1,-3.7%,-3.6%,-22.4%
COc1ccccc1C(=O)ON=C1c2ccccc2-c2ccccc21,-18.3%,-7.4%,?
CCCc1cc(=O)oc2c(CN3CCCC3)c(O)c(Cl)cc12,7.7%,31.6µM*,?
O=C(Cc1cn2ccsc2n1)Nc1ccccn1,-2.1%,-6.9%,-29.3%
COc1ccc(Oc2ncc3nc(-c4ccc(F)cc4)c(=O)n(CCC#N)c3n2)cc1,/,-4.4%,2.1%
Cc1cccc(CSc2nc3sc(C)c(C)c3c(=O)n2Cc2ccco2)c1,-3.2%,4.1%,?
CC(O)C(NS(=O)(=O)c1ccc(Cl)cc1)C(=O)OCC(=O)c1c[nH]c2ccccc12 (stereo not given),4.0%,/,/
Cn1c(C(=O)NCCN2CCN(Cc3ccccc3)CC2)cc2c(=O)n(C)c3ccccc3c21,15.9%,/,/
Nc1ccn([C@H]2O[C@@H](COP(=O)(O)O)[C@@H](O)[C@H]2O)c(=O)n1,-1.8%,4.2%,-2.3%
Cc1nc(N)nc2ccccc12,0.0%,1.7%,6.5%
CCN(CC)C(=O)CSc1nc(-c2ccc(C)cc2)nc2c1Cc1c(CO)cnc(C)c1O2,/,-6.3%,?
COC(=O)C(C(=O)OC)[C@@H](NC(=O)OCc1ccccc1)c1ccccc1,/,0.0%,-15.7%
O=C(Cn1c(=O)c2cc(Cl)ccc2n2nncc12)Nc1ccccc1,/,-2.8%,-1.7%
CCOc1ccc(C(=O)Nc2ccc(-n3nncc3-c3ccccc3)cc2)cc1OCC,/,-5.4%,16.4%
CC(C)(C)CNCCO,-4.8%,4.1%,7.2%
COc1cccc(-c2nc(-c3ccc4c(c3)-c3ccccc3S4(=O)=O)c(-c3ccccc3)[nH]2)c1OC,?,-9.7%,12.6µM*
Cc1ccc(NC(=O)Cn2c(=O)n(Cc3nc(-c4ccccc4)no3)c(=O)c3ccccc32)cc1C,/,-2.7%,-20.6%
O=C(COc1ccc([N+](=O)[O-])cc1)NCCc1nc2ccccc2[nH]1,1.4%,/,/
Cc1ccc(S(=O)(=O)N2CCCOC2CNC(=O)C(=O)NCCc2c[nH]c3ccccc23)cc1 (stereo not given),?,-5.5%,?
Cc1ccccc1Cn1c2ccccc2c2cnn(CC(=O)NCCc3ccccc3)c(=O)c21,/,5.4%,11.5%
C=Cc1ccc(CSc2nc(-c3ccc(C)cc3)nc3c2Cc2c(CO)cnc(C)c2O3)cc1,/,-1.6%,10.0%
COC(=O)c1nc2n(n1)C(c1cc(OC)ccc1OC)C(C(=O)Nc1ccc(C)cc1C)=C(C)N2 (stereo not given),/,2.0%,-8.2%
CCCCCCCCCCCCC/C=C/[C@@H](O)C(CO)NC(C)=O (stereo not given in full),/,-0.9%,6.1%
COC(=O)[C@H](COC(C)(C)C)NC(=O)O[C@@H]1C(=O)c2cc(OC)ccc2O[C@H]1c1cccc(OC)c1,/,-1.3%,-3.5%
SMILES,NS1 inh,Cruzain Triton,Cruzain inh noDet
O=C1CSC(=S)N1/N=C/C=C/c1ccccc1,20.8%,?,31.6µM*
O=C(Nc1ccccc1)Nc1nc(-c2ccc(Cl)cc2)cs1,-5.8%,1.7%,15.8µM*
O=C(Nc1ccc(Cl)cc1Cl)c1ccc(-c2ccccc2)cc1,5.8%,0.0%,25.1µM*
CCN(CC)C(=O)CSc1nc2c(c(=O)n(C)c(=O)n2C)n1Cc1ccccc1,/,-5.5%,-6.7%
CCN(CC)S(=O)(=O)c1ccc(NC(=O)c2c(C)oc3ncnc(N4CCOCC4)c23)cc1,/,-1.6%,-8.6%
COc1cccc(C2C(C(=O)Nc3ccc(Cl)cc3)=C(C)Nc3c(C(=O)Nc4ccccc4)cnn32)c1OC (stereo not given),/,-4.8%,?
Cc1ccc(OCC(=O)NC(=S)Nc2ccc(Br)c(C)n2)cc1,4.5%,4.1%,15.8µM*
CC(=O)[C@@]1(N=Nc2ccc(S(N)(=O)=O)cc2)CCOC1=O,4.1%,2.0%,0.9%
COc1cc(NC(=O)NS(=O)(=O)c2ccc(C)cc2)cc(OC)c1,1µM*,9.4%,-0.7%
CCN1CCN(C(=O)Cn2ncc3c4ccccc4n(Cc4c(C)cc(C)cc4C)c3c2=O)CC1,/,-7.8%,16.0%
CCc1ccc(N2CSC3=C(C#N)C(c4cccs4)CC(=O)N3C2)cc1 (stereo not given),-91.1%,-7.6%,?
Cc1cc(Cl)ccc1OCC(=O)NCCOC(=O)Nc1sc(=S)n(C)c1C,1.7%,2.6%,25.7%
CC(C)(C)NC(=O)[C@H]1CN(Cc2cccnc2)CCN1C[C@@H](O)C[C@@H](Cc1ccccc1)C(=O)N[C@H]1c2ccccc2C[C@H]1O,/,-4.0%,?
O=c1[nH]c2ccc(Cl)cc2c(-c2ccccc2)c1[N+](=O)[O-],10.9%,/,/
COc1ccc(N(C(=O)c2snc(C(N)=O)c2N)C(C(=O)NC2CCCC2)c2ccc3ncccc3c2)cc1 (stereo not given),6.2%,/,/
C[C@H]1OC(=O)CC[C@@H]2[C@]1(C)CCC1[C@@]2(C)CC[C@@]2(C)C3CC(C)(C)CC[C@]3(CO)CC[C@]12C (stereo not given in full),/,2.0%,-11.6%
Cc1ccc(S(=O)(=O)c2c(N)n(/N=C/c3ccco3)c3nc4ccccc4nc23)cc1C,?,-21.6%,15.8µM*
COC(=O)c1c(-c2cccs2)csc1NC(=O)COc1c(C)ccc(C)c1C,/,-7.7%,25.1µM*
